Compound activity (PubChem)
Compounds with a hit are over-represented: about 1.7% of the library has one in this group of screens.
Mtb bLac sens: beta-lactam sensitization of Mtb H37Rv; M. tuberculosis H37Rv growth with meropenem, percent inhibition; inhibition, % at 25 µM; actives 0.27% (n = 330,000); AID 434955; call rule not given here;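 note: growth measured after seven days incubation then overnight dye step; 0% = bacteria only wells and 100% = bacteria with antibiotic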
Mtb hypoxia rep: reduces hypoxia-regulated biosensor signal in M. tuberculosis | M. tuberculosis hypoxia-regulated fluorescent reporter, fluorescence | fluorescence inhibition, % (test concentration not listed) | actives 0.1% (n = 300,000) | AID 1159583; in the data active = fluorescence inhibition mostly above about 23%, no sharp cut-off; inactive = mostly below about 17%
RecA splice inh: Mtb RecA intein splicing inhibition; P9WHJ3; cell-free RecA intein splicing, fluorescence; inhibition, % (concentration not given with the values); actives 0.75% (n = 290,000); AID 2221; in the data active = inhibition above about 30%; inconclusive = no clear call, values can overlap the other calls;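 note: 0% = vehicle wells and 100% = reference inhibitor control wells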
Target sequence (P9WHJ3 whole entry, looked up, canonical isoform): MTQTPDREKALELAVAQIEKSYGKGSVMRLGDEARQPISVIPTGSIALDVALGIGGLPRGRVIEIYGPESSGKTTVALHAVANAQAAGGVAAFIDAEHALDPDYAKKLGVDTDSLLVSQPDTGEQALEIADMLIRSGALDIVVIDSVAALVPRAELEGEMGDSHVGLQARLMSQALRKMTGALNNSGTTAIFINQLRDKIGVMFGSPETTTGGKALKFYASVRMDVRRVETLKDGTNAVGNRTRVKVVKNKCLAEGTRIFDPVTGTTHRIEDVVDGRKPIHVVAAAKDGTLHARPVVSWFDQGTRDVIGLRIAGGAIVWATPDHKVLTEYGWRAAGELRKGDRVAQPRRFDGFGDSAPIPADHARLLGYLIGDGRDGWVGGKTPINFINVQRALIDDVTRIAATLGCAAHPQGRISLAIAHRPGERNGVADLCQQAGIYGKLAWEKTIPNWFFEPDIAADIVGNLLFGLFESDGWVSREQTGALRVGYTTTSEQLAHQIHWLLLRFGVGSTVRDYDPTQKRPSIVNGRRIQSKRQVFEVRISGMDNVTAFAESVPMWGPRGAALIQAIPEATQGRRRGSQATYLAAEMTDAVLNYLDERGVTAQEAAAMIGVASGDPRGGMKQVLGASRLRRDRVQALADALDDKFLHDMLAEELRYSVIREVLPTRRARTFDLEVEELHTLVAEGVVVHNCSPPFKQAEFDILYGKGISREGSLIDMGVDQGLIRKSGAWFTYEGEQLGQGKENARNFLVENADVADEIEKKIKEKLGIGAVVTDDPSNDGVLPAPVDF
CCHF vOTU inh-1: CCHFV vOTU protease inhibition. inhibition, % at 11.5 µM. Pep-AMC fluorescence. AID 651958. actives 0.55% (n = 370,000); note: 0% = vehicle wells with enzyme and 100% = no enzyme wells
PfHsp40 yeast: restores yeast growth despite PfHsp40 toxicity. S. cerevisiae expressing PfHsp40, growth rescue, ATP luminescence. growth rescue, % at 12.5 µM. actives 0.68% (n = 340,000); in the data active = growth rescue above about 28%, passing the limit was not always enough; inconclusive = no clear call, values can overlap the other calls;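 note: yeast W303a lacking pdr1 and pdr3 grown in galactose medium; growth measured after three days at 30 °C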
CCHF vOTU inh-2: CCHFV vOTU protease inhibition, confirmation. shares compounds with CCHF vOTU inh-1. Recombinant CCHFV vOTU, Pep-AMC fluorescence. inhibition, % at 11.5 µM. actives 17% (n = 1,900). AID 686976
Active calls of the source: *; ? = inconclusive; . = not tested or not shown. Cut-off read from the data, not from the text of the source, unless noted: active = inhibition above about 30%; inactive = the rest.

SMILES	Mtb bLac sens	Mtb hypoxia rep	RecA splice inh	CCHF vOTU inh-1	PfHsp40 yeast	CCHF vOTU inh-2
Cc1ccc([C@H]2C(C(=O)O)=CC[C@@H](c3ccc(C(C)C)cc3)N2S(=O)(=O)c2ccc(C)cc2)cc1	0	0	.	38*	8	19
O=C1C(=C(I)I)c2ccccc2-c2ccccc21	.	.	.	95*	0	55*
Cn1c2ccccc2c2cc(/C=N/NC(=O)c3cc(O)ccc3O)ccc21	0	.	-3	51*	4	64*
COc1ccccc1/C=C/C=N/NC(=O)c1cnccn1	2	.	0	30*	0	-3
O=C1NCCCC2c3cc(O)c4ccccc4c3OC12N1CCCCC1 (stereo unspecified)	-3	.	.	92*	.	16
COC(=O)C1=C(C)N(C)C(=NCC2CC2)NC1c1ccccc1 (stereo unspecified)	.	.	.	32*	.	-15
Cc1cc(C)n(CC(=O)NN=Cc2ccc([N+](=O)[O-])s2)n1	.	-7	.	.	.	.
Cc1ccccc1S(=O)(=O)N1[C@@H](c2ccc(Cl)cc2)C(C(=O)O)=CC[C@H]1c1ccc(Cl)cc1	5	2	.	32*	4	7
COC(=O)c1ccc(COc2nc(C)cc(C)c2C#N)o1	-7	-3	2	32*	-1	-2
COc1ccc(CN(C)C(=O)CCl)cc1	.	.	.	-6	0	.
O=S(=O)(Nc1ccc(O)c2ncccc12)c1ccccc1F	.	.	.	62*	.	19
CC(CC(=O)Nc1ccccn1)=NNC(=O)c1ccccc1	.	5	.	.	.	.
CCCCCCCCN1C(=O)[C@@H](CC(=O)NCc2cccc(C(F)(F)F)c2)C[C@@]2(C(=O)OC)C1=C[C@H](C(C)C)O[C@@H]2C1CC1	.	.	.	30*	.	31*
CC(=O)NC1=C(N(C)C2CCS(=O)(=O)C2)C(=O)c2ccccc2C1=O (stereo unspecified)	-1	.	26	61*	-1	71*
CC1(Cc2ccccc2OC(F)(F)F)C(=O)Nc2ccc(-c3ccsc3)cc21 (stereo unspecified)	.	.	.	35*	.	-10
Cc1cccc(N2C(=O)N3C(c4ccc(F)cc4)C4C(=O)N(C5CCCCC5)C(=O)C4[C@]3(Cc3ccccc3)C2=O)c1 (stereo partly specified)	.	3	.	.	.	.
COc1ccc(C2C=CCN(Cc3ccncc3)CC(=O)N2Cc2ccc(F)cc2)cc1 (stereo unspecified)	.	19	.	.	.	.
CN(Cc1ccco1)C(=O)c1cccc(S(=O)(=O)N2CCN(Cc3ccccc3)CC2)c1	.	.	.	34*	.	-17
CC(NCCS(=O)(=O)c1ccc(Cl)cc1)c1cccc(Cl)c1 (stereo unspecified)	4	7	4	6	-1	.
N#CCCN(CCC#N)C(=O)c1ccc(Cl)cc1	1	-4	0	36*	0	-12
O=C1Nc2ccccc2Nc2ccc([N+](=O)[O-])cc21	?	-5	3	38*	-2	27
CCOC(=O)c1c(C)oc2c1c(C=NCC1CCCO1)c(O)c1ccccc12 (stereo unspecified)	.	.	21	35*	-1	53*
C=CCn1c(COc2ccc(F)cc2)nnc1SCC(=O)c1c[nH]c2c(CC)cccc12	2	-7	-4	37*	0	3
Cn1c(=O)c2c(ncn2CC(=O)OCC(=O)c2ccc(Cl)cc2)n(C)c1=O	-1	.	-1	-5	-2	.
CC(C)Cn1c(N)c(C(=O)COC(=O)c2c(O)c(Cl)cc(Cl)c2Cl)c(=O)n(C)c1=O	0	-2	.	41*	-1	-5
SMILES	Mtb bLac sens	Mtb hypoxia rep	RecA splice inh	CCHF vOTU inh-1	PfHsp40 yeast	CCHF vOTU inh-2
CC1(Cc2ccccc2OC(F)(F)F)C(=O)Nc2ccc(OC(F)(F)F)cc21 (stereo unspecified)	.	.	.	33*	.	10
COC(=O)C1=C(C)N(Cc2cccc(C(F)(F)F)c2)C(=NCc2ccc(OC)cc2)NC1c1ccc(F)cc1 (stereo unspecified)	.	.	.	17	.	.
CC(=O)O[C@@H]1C=C[C@@H](C#Cc2ccc(C(C)(C)C)cc2)O[C@@H]1COC(=O)Nc1ccccc1	.	.	.	34*	.	-8
COCCCNC(=O)C(=O)NN=Cc1cc2c(cc1Br)OCO2	.	10	.	.	.	.
Cc1c(C(=O)Nc2ccc(S(=O)(=O)Nc3ncccn3)cc2)oc2ccccc12	-5	14	.	11	-2	.
O=c1ccc(Br)c[nH]1	-6	-1	1	1	-1	.
CCOC(=O)C1CCCN(C2=C(NS(=O)(=O)c3ccc(Br)cc3)C(=O)c3ccccc3C2=O)C1 (stereo unspecified)	10	-8	25	76*	4	13
Cc1ccc([C@H]2C(C(=O)O)=CC[C@@H](c3ccc(Cl)cc3)N2S(=O)(=O)c2ccc(C)cc2)cc1	-15	-5	.	33*	46*	0
CCOc1ccc(S(=O)(=O)NCc2ccco2)c2ccccc12	-2	5	9	32*	1	-4
O=C(NN=Cc1sc2ccccc2c1O)c1ccccc1	.	2	.	.	.	.
COc1ccccc1CCn1cnc(-c2ccccc2F)c1CC(C)C	.	.	.	45*	.	2
COc1ccccc1NC(=O)Nc1cccc(C(=O)O)c1	3	0	-1	0	0	.
CCOC(=O)c1cc2c(=Cc3ccc(N(C)C)cc3)c3ccccc3n2[n+]1C	.	.	.	97*	284*	79*
CC(C)NC(=O)N(C)CC1Oc2ccc(NS(=O)(=O)c3cccs3)cc2C(=O)N(C(C)CO)CC1C (stereo unspecified)	.	3	.	.	.	.
CC(=NNS(=O)(=O)c1cccc([N+](=O)[O-])c1)c1cccnc1	.	9	.	.	.	.
CCCOc1ccc(N)cc1N	25	.	30*	85*	0	22
O=C(Cc1ccc2cccnc2c1)c1ccc(O)cc1O	14	7	-1	48*	0	-6
Cc1ccc(O)c(-c2cc(-c3ccccc3[N+](=O)[O-])[nH]n2)c1	27	14	6	3	12	.
CCOC(=O)c1c(C)oc2c1c(C=NCc1ccccn1)c(O)c1ccccc12	.	-2	.	63*	-1	24
